High-throughput results as filed in PubChem BioAssay.
Hits are enriched below; roughly 12% of the tested compounds scored in any of these assays.
AmpC detergent – blocks E. coli AmpC beta-lactamase in detergent assay; AID 485294; P00811; hit rate 0.041% among 370,000; AmpC hydrolysis of nitrocefin, absorbance 480 nm, 0.01% Triton; Potency, µM (doses to about 114 µM), most hits filed as inhibitors; further: nearly all actives have a fitted effect of over 25% in size
Target sequence (P00811 whole entry, looked up): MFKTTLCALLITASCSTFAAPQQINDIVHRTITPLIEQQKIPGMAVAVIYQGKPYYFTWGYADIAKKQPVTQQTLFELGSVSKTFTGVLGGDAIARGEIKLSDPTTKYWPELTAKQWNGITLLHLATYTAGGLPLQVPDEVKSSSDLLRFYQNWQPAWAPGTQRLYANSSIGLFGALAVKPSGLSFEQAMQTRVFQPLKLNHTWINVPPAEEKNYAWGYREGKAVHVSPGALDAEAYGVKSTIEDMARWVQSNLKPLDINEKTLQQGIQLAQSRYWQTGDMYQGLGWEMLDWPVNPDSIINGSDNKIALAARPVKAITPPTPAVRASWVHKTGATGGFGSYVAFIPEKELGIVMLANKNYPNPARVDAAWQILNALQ
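AmpC (5.3 nM in the dispensed reagent) in 20 mM phosphate pH 7.0 with 0.01% (detergent screen) or 0.0001% Triton X-100 was preincubated with compounds for 15 min at room temperature. Nitrocefin was then added from an 800 uM solution, and hydrolysis was followed at 480 nm.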
AmpC inh no detg – AmpC beta-lactamase inhibition without detergent | Potency, µM (top dose mostly 57.1 µM), most hits filed as inhibitors | AmpC nitrocefin hydrolysis, absorbance 480 nm, 0.0001% Triton | hit rate 0.52% among 330,000 | P00811; further: nearly all actives have a fitted effect of over 20% in size
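20 mM phosphate pH 7.0 + 0.01% (detergent screen) or 0.0001% Triton X-100; 5.3 nM AmpC reagent; cpd preinc 15 min RT; nitrocefin (800 uM stock) to start; A480 q20 s × 4 min; Activity was normalised to no-enzyme and no-compound control wells.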
Pf growth 96h – inhibits malaria parasite growth, 96 h; P. falciparum luciferase reporter growth, 96 h; Potency, µM (highest dose often 28.7 µM), most hits filed as inhibitors; hit rate 6.9% among 320,000; AID 504834
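96 h incubation, 37 C, 5% CO2, of luciferase-reporter P. falciparum-infected RBCs (2% hematocrit, 0.05% parasitemia final) with test compounds; endpoint luminescence.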
SARS PLP yeast – blocks SARS-CoV papain-like protease in a yeast assay | S. cerevisiae expressing SARS-CoV PLpro, growth rescue | Potency, µM (top dose mostly 32.9 µM), hits mostly activators | hit rate 0.19% among 330,000; calls by dose curve; further: nearly all actives have a fitted effect of over 55% in size
Pf growth 48h – inhibits P. falciparum growth in the first generation, 48 h; Potency, µM (titrated, usually from 28.7 µM), hits mostly inhibitors; hit rate 5.9% among 310,000; P. falciparum luciferase growth in erythrocytes, 48 h
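Firefly luciferase activity from engineered P. falciparum reports growth; inhibitors lower the luminescent signal. Cultures contained 2% hematocrit erythrocytes at 0.1% final parasitemia.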
Sm TGR inh – S. mansoni TGR enzyme inhibition | Potency, µM (highest dose often 114 µM), most hits filed as inhibitors | purified TGR, DTNB reduction, TNB absorbance 405 nm | AID 485364 | Q962Y6 | hit rate 3% among 360,000; further: nearly all actives have a fitted effect of over 60% in size
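TGR 20 nM + NADPH 100 uM (dispensed conc.), cpd preinc 15 min RT; start with NADPH (500 uM addition) then DTNB (15 mM addition). Kinetic TNB absorbance, 405 nm filter. Four-parameter Hill fit across titration.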
Large screens that a line does not name were inactive. Unless noted, the call rests on the fitted dose curve; in most records, active means well fitted curve in the direction sought with a large enough effect; inconclusive means small, poorly fitted or top-dose-only effect, or another doubt; inactive means no such curve, though single readings can be large; an effect the other way counts as inactive or inconclusive.

Cc1ccnc(NC(=O)c2ccc(S(=O)(=O)N3CCCCCC3)cc2)c1	Pf growth 96h inconclusive
CS(=O)(=O)Nc1cccc(C2=NN(C(=O)c3ccccc3)C(c3cccs3)C2)c1 (stereo not drawn)	Pf growth 48h 13.1µM
CCOc1ccc(N2C(=O)CC(N3CCN(C(=O)c4ccco4)CC3)C2=O)cc1 (stereo not drawn)	Sm TGR inh 45µM
O=C(CSc1nnc2scc(-c3ccc(Cl)cc3)n12)Nc1ccc(F)cc1	none (no result: AmpC inh no detg, Pf growth 96h, SARS PLP yeast, Pf growth 48h)
CC(NC(=O)c1cn(C)c2ccc(S(=O)(=O)N3CCCC3)cc2c1=O)c1ccccc1 (stereo not drawn)	Pf growth 96h 12µM, Pf growth 48h 12µM
COc1ccc(CNC(=O)c2ccc(N(C)S(=O)(=O)c3ccc(C)cc3)cc2)cc1	Pf growth 48h inconclusive
COc1cccc(CN2CC(C(=O)NCCN3CCOCC3)CCC2=O)c1 (stereo not drawn)	Pf growth 96h 15µM
Cc1ccc(-n2c(SCC(=O)Nc3cccc(S(=O)(=O)NC4=NCCCCC4)c3)nc3ccccc3c2=O)cc1	Pf growth 96h 3.7µM, Pf growth 48h inconclusive
Cc1ccc(C(=O)N2CCC3(CC2)Oc2ccc(Cl)cc2C(=O)C32CC(c3cccnc3)=NO2)s1 (stereo not drawn)	Pf growth 96h 13µM, Pf growth 48h inconclusive
CCn1c(SCC(=O)N2CCCC(C)C2)nnc1-c1ccco1 (stereo not drawn)	Pf growth 96h inconclusive
OC1(C#CCN2CCCC2)c2ccccc2-c2ccccc21	Pf growth 96h inconclusive, Pf growth 48h 12µM
O=C(COc1ccc(Br)cc1)Nc1ccncc1	AmpC detergent inconclusive, Pf growth 96h inconclusive (no result: Pf growth 48h)
COc1cc(C)ccc1S(=O)(=O)N1CCN(C23CC4CC(CC(C4)C2)C3)CC1	none (no result: Pf growth 96h)
CCN(CC)c1ccc(S(=O)(=O)N2CCOCC2)cc1NC(=O)CN1C(=O)NC2(CCC(C)CC2)C1=O (stereo not drawn)	AmpC inh no detg inconclusive, Pf growth 96h 13.1µM, Pf growth 48h inconclusive
COC(=O)c1c(NC(=O)COC(=O)c2ccccc2O)sc2c1CCCCC2	AmpC detergent inconclusive
Cc1cccc(C)c1OCC(O)Cn1c2ccccc2c2ccccc21 (stereo not drawn)	Pf growth 48h 10.4µM
Cc1ccc(C(=O)COC(=O)CNC(=O)c2ccco2)cc1	AmpC detergent inconclusive, Pf growth 96h inconclusive
O=[N+]([O-])c1ccc2nc(CCCO)[nH]c2c1	Pf growth 96h inconclusive (no result: Sm TGR inh)
Cc1cc(C)c(-c2noc(C(=O)OC(C)(C)C)c2C(=O)OC(C)(C)C)c(C)c1	Pf growth 96h inconclusive, Pf growth 48h inconclusive
Cn1nnnc1SCC(=O)N1c2ccccc2Sc2ccc(Cl)cc21	AmpC inh no detg 1.26µM, Pf growth 48h inconclusive
CNc1ccccc1C(C)(C)c1cc(-c2cccc(OC)c2)no1	AmpC inh no detg inconclusive, Pf growth 96h inconclusive, Pf growth 48h inconclusive
COc1cc2ncnc(NCc3ccc4c(c3)OCO4)c2cc1OC	Pf growth 96h inconclusive, Pf growth 48h 12µM
CC1(C)N([O-])C2=C(c3ccccc3C2=O)[N+](=O)C1(C)C	none (no result: Pf growth 96h, Pf growth 48h)
CC(C)[C@H](NC(=O)c1cccc(S(=O)(=O)N2CCOCC2)c1)C(=O)NCc1ccc(F)cc1	none (no result: AmpC detergent, Pf growth 96h, Pf growth 48h, Sm TGR inh)
COc1ccc(NC(=O)NCCn2nnc3cc(S(=O)(=O)N(C)C)ccc32)cc1	none (no result: AmpC inh no detg, Pf growth 96h, SARS PLP yeast, Pf growth 48h)
C=CCn1cnc2c(c1=O)c1nc3ccccc3nc1n2/N=C/c1cc(OC)c(OC)c(OC)c1	Pf growth 96h 5.9µM, Pf growth 48h 3.7µM
CN(Cc1ccccc1)C(=O)c1ccc(NC(=O)Cc2cccc(NC(=O)C3CCCN(C(=O)C4CCCC4)C3)c2)cc1 (stereo not drawn)	Pf growth 48h 11.7µM
CC(C)(C)Nc1nc(OCC(F)(F)F)nc(OCC(F)(F)F)n1	AmpC detergent inconclusive, Pf growth 96h inconclusive
COC(=O)c1ccc(NC(=O)N2CCN(c3nnc(C)c4c(C)n(-c5ccccc5)nc34)CC2)cc1	none (no result: AmpC inh no detg, Pf growth 96h, SARS PLP yeast, Pf growth 48h)
CCOc1ccc(NC(=O)c2cc3cc4ccc(OC)cc4nc3o2)cc1	AmpC detergent inconclusive, Pf growth 96h 5.2µM (no result: Pf growth 48h)
O=C(COc1ccc(S(=O)(=O)Nc2ccccc2)cc1)NCc1ccccn1	Pf growth 96h inconclusive
Cc1ccc2cc3cc(C(=O)NCCCN4CCCC4)oc3nc2c1	Pf growth 48h inconclusive
O=C(NNC1=C(C(=O)C(F)(F)F)CCC1)c1cccc(Cl)c1	Sm TGR inh inconclusive (no result: Pf growth 96h)
CCOC(=O)c1cnc(SCc2ccc(C)cc2)nc1N	Pf growth 96h 0.052µM
CC1=CSC2=NS(=O)(=O)CCN12	none
CCN(Cc1nc2ccccc2c(=O)[nH]1)Cc1nc2ccsc2c(=O)[nH]1	Pf growth 96h 1.5µM, Pf growth 48h inconclusive
COc1ccc(C(=O)C(C)N(C(=O)c2ccc(Cl)cc2Cl)N2C(=O)C3C4C=CC(C4)C3C2=O)cc1 (stereo not drawn)	Pf growth 96h inconclusive, Pf growth 48h 7.38µM
Cc1ccc(-c2ccccc2NC(=O)C2C3C=CC(C3)C2C(=O)O)o1 (stereo not drawn)	Pf growth 48h inconclusive, Sm TGR inh 35µM
COc1ccc(C2/C=C\CN(C(=O)Nc3ccccc3-c3ccccc3)CC(=O)N2Cc2ccc(F)cc2)cc1 (stereo not drawn)	Pf growth 96h 13µM, Pf growth 48h 13µM
CCOC(=O)C1(CCCc2ccccc2)CCN(C(=O)CSC)CC1	Pf growth 96h inconclusive
CCCCc1nc2cc(C(=O)N3CCCC(COC)C3)ccc2o1 (stereo not drawn)	AmpC detergent inconclusive, Pf growth 96h inconclusive
O=C(c1cc(-c2cccs2)on1)N1CCN(C(c2ccccc2)c2ccccc2)CC1	Pf growth 48h 6.6µM
CN(Cc1ccon1)C(=O)c1ccc2nc(Cc3cccc(Cl)c3)oc2c1	Pf growth 96h 13.1µM
N#Cc1c(NC(=O)/C=C/C(=O)O)sc2c1CCN(Cc1ccccc1)C2	Pf growth 96h 10.4µM, Sm TGR inh 25.1µM
O=C(c1ccc2c3c(cccc13)CC2)C1CCCN(Cc2ccccn2)C1 (stereo not drawn)	Pf growth 48h 2.33µM
COc1ccc(N(C)S(=O)(=O)c2cccc(C(=O)NCc3ccc(C)cc3)c2)cc1	Pf growth 96h 5.86µM
COCCCNC(=S)N/N=C/c1cccc(OC)c1O	Pf growth 96h inconclusive, Pf growth 48h 0.41µM, Sm TGR inh inconclusive
Oc1c(Cl)cc(Cl)cc1/C=N/c1nccs1	Sm TGR inh 6.3µM (no result: Pf growth 96h)
